NCOA3 inh: SRC3 coactivator transcriptional activity inhibitors, primary screen, cell-based, luminescence | Nuclear receptor coactivator 3 (Homo sapiens), Q9Y6Q9 | AID 588352, 2011 | inhibition, % at 3.6 µM | 0.17% of 360,000 active | HEK293 GAL4-SRC3 luciferase reporter;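 active means inhibition above a per-campaign cutoff, the mean of all compounds plus 3 SD, cut at about 60% in these data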;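 further: 0% = DMSO-treated cells and 100% = gossypol-treated cells at 36 µM; higher means less SRC3-driven luciferase light from the GAL4 reporter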
NCOA1 inh: SRC1 coactivator transcriptional activity inhibitors, primary screen, cell-based, luminescence; HEK293 GAL4-SRC1 luciferase reporter; inhibition, % at 3.6 µM; 0.12% of 360,000 active; AID 588354, 2011;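 active means inhibition above the campaign mean plus 3 SD, with each screening campaign given its own cutoff, cut at about 60% in these data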;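 further: 0% = DMSO treated cells and 100% = gossypol at 36 µM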
Gli-Sufu antag: Gli-Sufu pathway antagonists, primary screen, luciferase luminescence, Sufu-KO-LIGHT cells, uHTS. Sufu-KO-LIGHT fibroblasts, Gli luciferase reporter luminescence. inhibition, % at 5 µM. 0.74% of 340,000 active;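 active means inhibition above about 55%, limit read from the data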;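 further: 0% = DMSO-treated cells and 100% = wells with medium but no cells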
LRH-1 inv ag: LRH-1 (NR5A2) inverse agonists, primary screen, cell-based, luminescence, HEK293T, StAR-luciferase reporter | Nuclear receptor subfamily 5 group A member 2 (Homo sapiens), O00482 | inhibition, % at 3.6 µM | 0.13% of 360,000 active | LRH-1 transfected, 24 h;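 active means inhibition above the mean inhibition of all tested compounds plus 3 SD, cut at about 73% in these data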;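 further: 0% = DMSO wells and 100% = reporter-only cells lacking LRH-1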
NCOA2 inhibitor: inhibition of GAL4-SRC2 driven luciferase reporter, primary screen, SRC2 inhibitor project, cell-based, luminescence | Nuclear receptor coactivator 2 (Homo sapiens), Q15596 | HEK293 GAL4-SRC2 luciferase reporter | inhibition, % at 9 µM | 0.17% of 370,000 active;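 active means inhibition above the mean inhibition of all tested compounds plus 3 SD, set per campaign, cut at about 52% in these data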;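 further: 0% = DMSO treated cells and 100% = cells given Gossypol at 36 µM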
* hit, by the source's call. Sampled rows, rich in hits. Any-hit rate of the full collection: about 0.83%.

Screening CCOC(=O)CC[C@@H]1CC[C@]2(CCCN(Cc3ccccn3)C2)O1 returned NCOA2 inhibitor 9.
CC1OC(OC2C=C3CCC4C(CCC5(C)C(c6ccc(=O)oc6)CCC45O)C3(C)CC2)C(O)C(OC2OC(CO)C(O)C(O)C2O)C1O (centres undefined) was read as NCOA3 inh 88*, NCOA1 inh 91*, Gli-Sufu antag 0, LRH-1 inv ag 97* and NCOA2 inhibitor 70*.
For CCOC(=O)CC[C@@H]1CC[C@]2(CCCN(Cc3ccncc3)C2)O1 the results were NCOA2 inhibitor 14.
CCC(=O)[C@@H](C)[C@@H](O)[C@H](C)C[C@@H](C)C1OC(=O)C[C@@]2(O)CC=C(C)C(O2)C(C)=CCCC[C@H](O[C@H]2C[C@@H](OC(N)=O)[C@H](O)[C@@H](C)O2)C=C[C@H](C)C[C@H]1C (some centres undefined) was read as LRH-1 inv ag 85*.
CC(=O)OC1CC2(O)C3CCC4CC(O)CCC4(C)C3CCC2(C)C1C1=CC(=O)OC1 (centres undefined) was read as NCOA3 inh 88*, NCOA1 inh 85*, Gli-Sufu antag 1, LRH-1 inv ag 99* and NCOA2 inhibitor 50.
Screening CC1CC(C)CC(C)C(O)C(C#N)=CC=CCC(C2CCCC2C(=O)O)OC(=O)CC(O)C(C)C1 (centres undefined) returned NCOA3 inh 94*, NCOA1 inh 94*, Gli-Sufu antag 87*, LRH-1 inv ag 98* and NCOA2 inhibitor 76*.
`Cc1ccc(-c2cc(-c3ccccc3)cc(-c3ccccc3)[n+]2-c2ccccc2)cc1` gave NCOA3 inh 84*, NCOA1 inh 56, Gli-Sufu antag 90*, LRH-1 inv ag 98* and NCOA2 inhibitor 75*.
For CN(C)c1ccc(-[n+]2c(-c3ccccc3)cc(-c3ccccc3)cc2-c2ccccc2)cc1 the results were NCOA3 inh 82*, NCOA1 inh 59, Gli-Sufu antag 90*, LRH-1 inv ag 90* and NCOA2 inhibitor -2.
`C[C@H]1O[C@@H](OC2CC[C@]3(C=O)[C@H]4CC[C@]5(C)[C@@H](C6=CC(=O)OC6)CC[C@]5(O)[C@@H]4CC[C@]3(O)C2)CC2OC(C)(C)OC21` (some centres undefined) gave NCOA3 inh 86*, NCOA1 inh 81*, Gli-Sufu antag 13, LRH-1 inv ag 99* and NCOA2 inhibitor 60*.
Screening CC(C)(C)n1nnnc1C1CN=C(c2ccccc2)c2cc(Cl)ccc2N1 (centres undefined) returned NCOA2 inhibitor -1.
`O=C(NCCN1CCC2(CC1)C(=O)NCN2c1ccccc1)c1ccc(F)c(F)c1` gave NCOA2 inhibitor -12.
For O=C(O)C(Br)Br the results were NCOA2 inhibitor 16.
`O=C(NC1CN2CCC1CC2)c1cc(-c2ccc(Cl)cc2)nc2ccccc12` (centres undefined) gave NCOA2 inhibitor -15.
COc1ccc(CNCCc2c(C)[nH]c3ccc(OC(F)(F)F)cc23)c(OC)c1 was read as NCOA3 inh 7, NCOA1 inh 7, Gli-Sufu antag 57*, LRH-1 inv ag 26 and NCOA2 inhibitor 21.
Cc1c2ccncc2c(C)c2c1[nH]c1ccccc12 was read as NCOA3 inh 60, NCOA1 inh 64*, Gli-Sufu antag 7 and LRH-1 inv ag 65.
`OC1CN2CCC(O)C2C(O)C1O` (centres undefined) gave NCOA2 inhibitor -4.
For CCOC(=O)c1ccc(-[n+]2c(-c3ccccc3)cc(-c3ccccc3)cc2-c2ccccc2)cc1 the results were Gli-Sufu antag 47.
Screening COC(=O)C1C(c2ccc(I)cc2)CC2CCC1N2C (centres undefined) returned NCOA2 inhibitor 14.
O=C1NC2C(O)C(O)C(O)C(O)C2c2cc3c(c(O)c21)OCO3 (centres undefined) was read as NCOA3 inh 92*, NCOA1 inh 93*, Gli-Sufu antag 72*, LRH-1 inv ag 98* and NCOA2 inhibitor 75*.

Assay outcomes (PubChem)
